Bioassay records (PubChem)
DAX1 inh-1: inhibits human nuclear receptor DAX1; 0.99% of 340,000 active; inhibition, % at 6.75 µM; AID 504766; HEK293 Gal4-DAX1 luciferase reporter, luminescence; P51843;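 active = inhibition above the mean over all tested compounds plus 3 SD, cut at about 4.2% in these data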;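 note: 0% = DAX1-transfected cells with DMSO and 100% = empty-vector control cells with DMSO; inhibition shows as a rise in luminescence from relieved DAX1 repression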
hgDAF-12 ag: activates the H. glycines DAF-12 receptor ligand-binding domain; activation, % at 6.8 µM; HEK293 GAL4-hgDAF12 UAS-luciferase reporter, agonist luminescence; normalized to butyrate control; 1.8% of 370,000 active; AID 687014;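 active = activation above a cutoff set at the mean of all screened compounds plus 3 SD, cut at about 10% in these data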;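 note: 0% = DMSO wells and 100% = sodium butyrate wells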
DAX1 inh-2: DAX1 (NR0B1) inhibition, primary screen | AID 652010 | 1.1% of 370,000 active | HEK293T StAR-luciferase reporter, SF-1/DAX-1 repression relief | inhibition, % at 6.8 µM;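 active = inhibition above the mean over all tested compounds plus 3 SD, cut at about 3.6% in these data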;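 note: 0% = DAX-1 cells with DMSO and 100% = cells lacking DAX-1 with DMSO; higher inhibition means more luminescence from relief of DAX-1 repression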
hcDAF-12 act: activates DAF-12 receptor from parasite H. contortus. HEK293 hcDAF-12 lit1-tk-luc reporter, luminescence; 0% DMSO, 100% Δ7-dafachronic acid. activation, % at 6.8 µM. 1.4% of 370,000 active. AID 652067;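 active = activation above the mean of all tested compounds plus 3 SD, cut at about 5.5% in these data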;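 note: 100% = response to 3 µM Δ7-dafachronic acid high control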
ssDAF12 agonist: S. stercoralis DAF-12 activation, primary screen; HEK293 ssDAF-12/GRIP1 lit1-tk-luc reporter, luminescence; % of 3 µM dafachronic acid response; activation, % at 6.8 µM; 1% of 370,000 active; AID 652126;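 active = activation above the mean over all tested compounds plus 3 SD, cut at about 0.9% in these data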;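 note: 0% = DMSO-only wells and 100% = 3 µM delta7-dafachronic acid wells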
LXR ag: activates human LXR-beta, counter-screen for hcDAF-12 agonists; shares compounds with hcDAF-12 act; HEK293 Gal4-LXR tk-luc reporter, luminescence, 24 h; normalized: DMSO 0%, positive control 100%; activation, % at 6.8 µM; 3,400 tested, under 10 active; AID 743027;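 active = mean percent activation of the reporter above a cutoff set as the average over tested compounds plus their standard deviation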
Target sequence (P55055 whole entry, looked up, the tested form may be a part): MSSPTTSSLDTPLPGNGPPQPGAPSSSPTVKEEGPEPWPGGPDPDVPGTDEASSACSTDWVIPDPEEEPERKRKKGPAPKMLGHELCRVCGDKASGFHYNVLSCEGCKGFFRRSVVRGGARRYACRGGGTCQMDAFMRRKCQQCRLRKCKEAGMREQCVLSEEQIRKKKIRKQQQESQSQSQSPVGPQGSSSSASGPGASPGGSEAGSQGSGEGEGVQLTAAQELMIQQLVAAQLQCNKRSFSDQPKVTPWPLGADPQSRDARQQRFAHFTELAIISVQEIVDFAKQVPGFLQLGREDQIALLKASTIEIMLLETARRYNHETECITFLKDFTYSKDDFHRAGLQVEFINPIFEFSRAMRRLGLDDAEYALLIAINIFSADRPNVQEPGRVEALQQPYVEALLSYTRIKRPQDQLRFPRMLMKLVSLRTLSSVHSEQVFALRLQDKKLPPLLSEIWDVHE
hcDAF12 ag: hcDAF-12 agonism, confirmation assay. 61% of 3,400 active. HEK293 hcDAF-12 lit1-tk-luc reporter, luminescence; % of Δ7-dafachronic acid response. shares compounds with hcDAF-12 act. activation, % at 6.8 µM;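 active = mean activation across triplicate tests above the threshold derived from the earlier primary screen, cut at about 5.5% in these data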;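 note: 0% = DMSO only wells and 100% = 3 µM Δ7-dafachronic acid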
hgDAF12 ag: hgDAF-12 agonism, confirmation assay. HEK293 GAL4-hgDAF12 luciferase reporter, agonist mode; percent of butyrate response. shares compounds with hgDAF-12 ag. 80% of 3,300 active. activation, % at 6.8 µM;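 active = mean activation over triplicate wells above the hit cutoff derived from the earlier primary screen, cut at about 11% in these data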;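 note: 0% = DMSO low control and 100% = 2 mM sodium butyrate high control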
LXR ag 2: LXR-beta agonism as DAF-12 counter-screen. shares compounds with hgDAF-12 ag. HEK293 Gal4-LXR luciferase reporter, 24 h. activation, % at 6.8 µM. 3,300 tested, under 10 active;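 active = mean activation of the triplicate above a set limit carried over from the primary screen, none filed active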
Numbers without * were called inactive; nt = not tested or not shown. Only some compounds are listed: those with a hit (about 4.1% of all), similar ones and a draw of the others.

SMILES	DAX1 inh-1	hgDAF-12 ag	DAX1 inh-2	hcDAF-12 act	ssDAF12 agonist	LXR ag	hcDAF12 ag	hgDAF12 ag	LXR ag 2
OCC[C@@H]1C[C@H](O)[C@@H](O)[C@@]2(CCc3ccccc3CO2)O1	2	2	0	0	-1	nt	nt	nt	nt
O=S(=O)(Nc1nc2ccccc2nc1N1CCc2ccccc2C1)c1ccc(Cl)cc1	0	20*	4.3*	16*	2.5*	0	6.3*	24*	1
O=C(NCCc1ccccc1)c1ccccc1F	0	15*	3.8*	6.7*	0	1	4	14*	1
Fc1ccc(-c2csc(Nc3ccccn3)n2)c(F)c1	3	14*	2	15*	3.4*	2	16*	20*	1
O=C(Nc1ccc(-c2nc3cccnc3s2)cc1)c1cccnc1Cl	2	23*	3.7*	7.9*	0	2	5.6*	24*	1
COc1ccc(NC(=O)C(C)N2C(=O)c3ccccc3S2(=O)=O)c(OC)c1 (configuration not stated)	0	-1	1	-2	-2	nt	nt	nt	nt
CC(O)(c1cccc(F)c1)c1nc(-c2cnc3ccccc3c2)cs1 (configuration not stated)	nt	3	-1	0	-1	nt	nt	nt	nt
COCc1[nH]nc2c1C(c1ccc(Br)cc1)N(c1ccc(OC)cc1)C2=O (configuration not stated)	nt	-1	1	-2	-1	nt	nt	nt	nt
Cc1ccccc1NC(=O)[C@@H]1CCCN1S(=O)(=O)c1cccc2cccnc12	nt	-1	nt	-2	-1	nt	nt	nt	nt
Cc1ccc(S(=O)(=O)/N=C(/NC(=S)Nc2ccccc2)c2ccccc2)cc1	4	28*	3	14*	2.6*	1	5	20*	1
CC1(c2nc3ccccc3cc2C#N)OCCO1	0	1	0	-1	-1	nt	nt	nt	nt
CCC(=O)Nc1ccc2oc(-c3cccc(C)c3)nc2c1	-3	15*	4.2*	6.9*	1	2	7.9*	16*	1
NC(=O)c1ccccc1NC(=O)c1ccc2ccccc2c1	0	23*	3	11*	3.1*	2	9.2*	22*	1
C[n+]1cccc(NC(=O)c2ccccc2)c1	nt	4	1	0	-1	nt	nt	nt	nt
CNc1ccc(-c2cccc(C(C)=O)c2)cn1	nt	5	0	1	-1	nt	nt	nt	nt
Cc1cc(SCC(=O)c2ccc(Cl)cc2)nc(=O)[nH]1	1	15*	3	6.8*	1.3*	2	5.8*	15*	1
O=C(c1cc(-c2ccc(Cl)cc2Cl)on1)N1CCCCCC1	4	16*	3	8.8*	0	2	8.3*	18*	1
O=C(CCc1nnc(CCCc2ccccc2)o1)NC(C1CC1)C1CC1	5.0*	16*	2	7.3*	1	1	4	15*	1
c1ccc(SCc2nc3ccccc3s2)nc1	3	14*	2	15*	4.5*	1	7.8*	16*	1
CCN(CC)c1ccc(C=C2C(=O)OC(c3ccccc3)OC2=O)cc1 (configuration not stated)	2	-1	-1	-2	-1	nt	nt	nt	nt
Cn1c(C(=O)NCCCN2CCOCC2)cc2c(=O)n(C)c3ccccc3c21	2	-2	1	-1	-1	nt	nt	nt	nt
O=C(CSc1ccc2nnc(CCNC(=O)c3ccc(F)cc3)n2n1)NCc1ccco1	1	-1	1	-3	-1	nt	nt	nt	nt
CC(C)c1ccc2nc(NC(=O)C3CC3)sc2c1	4	22*	3	7.0*	0	1	3	17*	1
CCOC(=O)c1[nH]c(C)c(C(=O)Nc2ccccc2F)c1C	-1	10	-1	1	-1	nt	nt	nt	nt
O=C(Nc1nccs1)c1csc2c1CCCC2	1	14*	0	7.2*	0	0	4	10	0
SMILES	DAX1 inh-1	hgDAF-12 ag	DAX1 inh-2	hcDAF-12 act	ssDAF12 agonist	LXR ag	hcDAF12 ag	hgDAF12 ag	LXR ag 2
COC(=O)C1=CN(c2ccc(OC)cc2)C(N)=C(C#N)C1c1cccc2ccccc12 (configuration not stated)	nt	-4	0	0	-1	nt	nt	nt	nt
COc1cc(OC)c(OC)cc1C=Cc1ccc2ccccc2n1	-1	8	1	3	1	nt	nt	nt	nt
CCS(=O)(=O)n1nc(-c2ccccc2)cc1N	1	-1	1	-2	-1	nt	nt	nt	nt
CCOC(=O)c1c(N)sc(C(=O)Nc2ccccc2)c1C	-1	28*	3	10*	0	2	8.9*	22*	1
Cc1ccc2nc(NC(=O)c3ccc(-c4nc5ccccc5s4)s3)sc2c1	0	-9	-3	-3	-2	nt	nt	nt	nt
Cc1cc(Br)cn2c(Cc3ccccc3)c(C3CCCCC3)nc12	nt	2	0	2	-1	nt	nt	nt	nt
COc1ccc(CCNC(=O)C(=O)NCCC2CCCCN2S(=O)(=O)c2cccs2)cc1 (configuration not stated)	-1	0	-4	-3	-1	nt	nt	nt	nt
O=C(NC1CCCCCCC1)c1cc([N+](=O)[O-])ccc1Cl	0	2	-1	0	-1	nt	nt	nt	nt
CC(NS(=O)(=O)c1ccc(Br)cc1F)[C@H](O)c1ccccc1 (some centres not stated)	2	0	0	0	-1	nt	nt	nt	nt
Cc1cc(-c2ccc(N3CCOCC3)cc2)nc2ccccc12	1	20*	3	15*	0.9*	1	7.9*	14*	1
FC(F)(F)c1ccc(Cn2ccc3ccc(-c4ccc5ccn(Cc6ccccc6)c5c4)cc32)cc1	nt	1	0	1	1	nt	nt	nt	nt
N#CCSc1nnc2sc3ccccc3n12	1	-1	0	0	-1	nt	nt	nt	nt
CC(=O)Nc1sc2c(c1-c1nc3ccccc3s1)CCCN(C(C)C)C2	nt	24*	nt	42*	7.3*	2	21*	6	1
O=C(Nc1ccc2ccccc2c1)c1ccccc1F	1	19*	2	14*	1.6*	2	9.3*	23*	1
Cc1c(C(=O)Nc2ccc(Br)cc2)cnn1C	2	15*	2	11*	2.3*	1	6.1*	13*	0
COc1ccccc1C(=O)N1CCCC1(C#N)c1ccccc1 (configuration not stated)	1	0	0	0	-1	nt	nt	nt	nt
Cc1ccc(NC(=O)c2ccc(Cl)cc2Cl)cc1O	7.7*	17*	3	9.6*	1.9*	1	6.2*	15*	1
Cc1c(C)n(CCc2ccccc2)c2ncnc(NCCCN(C)C)c12	1	1	1	1	-1	nt	nt	nt	nt
